{"source": "PubChem BioAssay (EPA / NIEHS)", "key": {"[1]": {"assay": "Tanguay_ZF_120hpf_ActivityScore_legacy: (Legacy) Oregon State University Tanguay Lab 120 Hour Post-fertilization zebrafish Assay Score for Activity (AID 2283742)", "method_in_brief": "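Embryos are staged, enzymatically dechorionated at 4 hpf, placed individually at 6 hpf, then held in test chemical (0.64% DMSO) at 28C until 120 hpf. Mortality and malformations are scored by brightfield, with non-mortality endpoints skipped for dead embryos.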"}, "[2]": {"tested_on": "chicken Androgen Receptor (AR), gene 422165", "assay": "ATG_chAR_XSP1: Attagene TRANS-FACTORIAL Multi-Species (XSP1) HepG2 Assay for chicken Androgen Receptor (AR) (AID 2283768)", "method_in_brief": "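HepG2 cells transiently transfected with multiplexed GAL4-UAS reporter units expressing chimeric chicken AR-Gal4; 3 nM 6-alpha-fluorotestosterone for partial AR stimulation; 24 h after dosing, reporter mRNA by RT-PCR and capillary electrophoresis, gain-of-signal versus DMSO.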"}, "[3]": {"target": "zebrafish Estrogen Receptor (ESR1), esr1 (gene 259252) (UniProt P57717)", "sequence (P57717 whole entry, looked up, the tested form may be a part)": "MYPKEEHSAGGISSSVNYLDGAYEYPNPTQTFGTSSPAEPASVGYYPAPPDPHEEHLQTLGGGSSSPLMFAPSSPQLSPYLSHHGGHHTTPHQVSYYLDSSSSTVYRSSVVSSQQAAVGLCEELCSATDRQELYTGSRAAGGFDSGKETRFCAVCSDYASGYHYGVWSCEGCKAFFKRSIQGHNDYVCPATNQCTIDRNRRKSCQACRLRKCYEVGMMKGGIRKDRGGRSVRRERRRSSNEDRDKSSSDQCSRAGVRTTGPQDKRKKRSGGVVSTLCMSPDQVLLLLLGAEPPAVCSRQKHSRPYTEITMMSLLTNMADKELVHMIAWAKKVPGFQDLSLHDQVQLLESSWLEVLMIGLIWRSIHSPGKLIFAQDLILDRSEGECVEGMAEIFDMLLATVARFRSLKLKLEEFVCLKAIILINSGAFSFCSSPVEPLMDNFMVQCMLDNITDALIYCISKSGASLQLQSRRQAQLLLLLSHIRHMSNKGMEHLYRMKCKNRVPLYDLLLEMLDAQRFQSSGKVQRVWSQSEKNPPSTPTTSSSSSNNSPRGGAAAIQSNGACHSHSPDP", "assay": "ATG_zfER1_XSP1: Attagene TRANS-FACTORIAL Multi-Species (XSP1) HepG2 Assay for zebrafish Estrogen Receptor (ESR1) (AID 2283772)", "method_in_brief": "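Exogenous chimeric receptor-GAL4 activity is measured in transiently transfected human HepG2 liver cells after 24 h compound exposure. Reporter transcripts are detected by RT-PCR and fluorescent capillary electrophoresis, analysed for signal gain relative to DMSO.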"}, "[4]": {"tested_on": "zebrafish Estrogen Receptor (ESR2B), gene 317733", "assay": "ATG_zfER2b_XSP1: Attagene TRANS-FACTORIAL Multi-Species (XSP1) HepG2 Assay for zebrafish Estrogen Receptor (ESR2B) (AID 2283773)", "method_in_brief": "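Gain-of-signal endpoint relative to DMSO: reporter transcript levels quantified by RT-PCR and capillary electrophoresis after 24 h compound exposure of HepG2 cells expressing a zebrafish ER2b-Gal4 chimera.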"}, "[5]": {"tested_on": "frog Estrogen Receptor (ESR2), gene 100174814", "assay": "ATG_frER2_XSP1: Attagene TRANS-FACTORIAL Multi-Species (XSP1) HepG2 Assay for frog Estrogen Receptor (ESR2) (AID 2283774)", "method_in_brief": "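Transactivation of an exogenous receptor-Gal4 fusion is tracked in transfected HepG2 cells via induced reporter transcript levels. After 24 h treatment, RT-PCR with capillary electrophoresis quantifies signal gain over DMSO.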"}, "[6]": {"assay": "ACEA_AR_antagonist_AUC_viability: ACEA Biosciences xCELLigence Real-Time Cell Analysis on Androgen Receptor Antagonism for Viability (AID 2283776);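 also: 22Rv1 human prostate cancer cells growing on impedance electrode plates; hits lower the growth signal relative to DMSO meaning cytotoxicity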", "method_in_brief": "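Impedance read-out (RT-CES): area under growth curve at 80 h post-dose, loss of signal scored vs DMSO baseline. 22Rv1 cells; 8-pt 1:4 series, top 100 uM final, ≤0.5% DMSO; biological duplicate.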"}, "[7]": {"tested_on": "frog Estrogen Receptor (ESR1), gene 398734", "assay": "ATG_frER1_XSP1: Attagene TRANS-FACTORIAL Multi-Species (XSP1) HepG2 Assay for frog Estrogen Receptor (ESR1) (AID 2283777)", "method_in_brief": "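Human hepatoma HepG2 cells carried transiently transfected multiplexed Gal4-driven reporters and were exposed to test chemicals for 24 hours. Transcripts were quantified by fluorescent RT-PCR with capillary electrophoresis, referenced to DMSO.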"}, "[8]": {"tested_on": "zebrafish Estrogen Receptor (ESR2A), gene 317734", "assay": "ATG_zfER2a_XSP1: Attagene TRANS-FACTORIAL Multi-Species (XSP1) HepG2 Assay for zebrafish Estrogen Receptor (ESR2A) (AID 2283778)", "method_in_brief": "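Cells were transfected, dosed for 24 h, then total RNA was isolated. After oligo(dT) reverse transcription, reporter sequences were amplified, FAM-labelled by primer extension, digested with HpaI and sized by capillary electrophoresis; DMSO served as baseline.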"}, "[9]": {"target": "chicken Estrogen Receptor (ESR1), ESR1 (gene 396099) (UniProt P06212)", "sequence (P06212 whole entry, looked up, the tested form may be a part)": "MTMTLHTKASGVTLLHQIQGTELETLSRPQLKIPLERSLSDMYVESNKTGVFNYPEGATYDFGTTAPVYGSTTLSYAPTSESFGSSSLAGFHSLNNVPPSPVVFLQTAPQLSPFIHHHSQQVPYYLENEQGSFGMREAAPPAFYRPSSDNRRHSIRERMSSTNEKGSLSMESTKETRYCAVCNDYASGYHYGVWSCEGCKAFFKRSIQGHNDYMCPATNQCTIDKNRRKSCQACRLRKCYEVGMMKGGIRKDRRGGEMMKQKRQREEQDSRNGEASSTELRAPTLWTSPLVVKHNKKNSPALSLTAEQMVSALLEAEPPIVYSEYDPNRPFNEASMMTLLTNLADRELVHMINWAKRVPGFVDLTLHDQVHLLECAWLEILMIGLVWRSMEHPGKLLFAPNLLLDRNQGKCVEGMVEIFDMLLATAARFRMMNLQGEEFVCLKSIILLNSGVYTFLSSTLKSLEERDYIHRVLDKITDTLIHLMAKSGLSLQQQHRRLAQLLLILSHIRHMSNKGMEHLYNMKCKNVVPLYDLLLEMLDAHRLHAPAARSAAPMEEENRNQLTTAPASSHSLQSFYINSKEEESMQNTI", "assay": "ATG_chERa_XSP1: Attagene TRANS-FACTORIAL Multi-Species (XSP1) HepG2 Assay for chicken Estrogen Receptor (ESR1) (AID 2283779)", "method_in_brief": "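Human liver HepG2, transient MRTU transfection (NR-Gal4 chimeras, GAL4-UAS reporters); 24 h compound exposure; 3 nM 6-alpha-fluorotestosterone in medium. Total RNA → RT-PCR → 6-FAM primer extension → HpaI → CE. Positive direction vs DMSO baseline.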"}, "[10]": {"tested_on": "Thyroperoxidase (TPO), gene 445522", "assay": "CCTE_Simmons_GUA_TPO: CCTE's Guaiacol Assay for Thyroperoxidase (TPO) Inhibition, Simmons Lab (AID 2283750)", "method_in_brief": "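Porcine thyroid microsomes (25 ug) in 200mM potassium phosphate, preincubated 30 s at 37C with compound (8 concentrations, 5 nM–87.5 uM) and 35mM guaiacol; 1mM H2O2 starts reaction. Absorbance change at 450nm over first 80 s; loss of signal versus DMSO, three replicates.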"}, "[11]": {"target": "Luciferin 4-monooxygenase (Photinus pyralis) (UniProt P08659)", "sequence (P08659 whole entry, looked up)": "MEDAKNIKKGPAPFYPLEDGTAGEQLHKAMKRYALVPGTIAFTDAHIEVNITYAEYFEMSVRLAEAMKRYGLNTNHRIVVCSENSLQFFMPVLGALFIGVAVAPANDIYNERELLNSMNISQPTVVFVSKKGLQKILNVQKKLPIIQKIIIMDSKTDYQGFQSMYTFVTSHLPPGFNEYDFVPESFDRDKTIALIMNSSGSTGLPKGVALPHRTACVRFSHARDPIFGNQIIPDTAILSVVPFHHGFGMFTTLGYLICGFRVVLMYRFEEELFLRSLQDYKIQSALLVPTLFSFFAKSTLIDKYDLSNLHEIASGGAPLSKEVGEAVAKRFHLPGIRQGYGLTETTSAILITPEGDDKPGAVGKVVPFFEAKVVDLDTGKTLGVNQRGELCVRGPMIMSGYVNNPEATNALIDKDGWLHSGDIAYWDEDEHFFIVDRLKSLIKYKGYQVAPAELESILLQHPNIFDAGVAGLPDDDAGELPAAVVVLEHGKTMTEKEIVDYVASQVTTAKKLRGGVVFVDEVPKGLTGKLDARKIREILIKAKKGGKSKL", "assay": "CCTE_Simmons_QuantiLum_inhib_2: CCTE's Firefly Luciferase Inhibition Assay, Simmons Lab (AID 2283767)", "method_in_brief": "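Luminescence loss relative to DMSO vehicle defines inhibition; detection reagent containing 150 uM D-luciferin and 147 uM dATP (final, pH 7.8) is injected immediately before each read. Enzyme is preincubated with an 8-point titration (5 nM–87.5 uM final) for 30 min at 37C.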"}, "[12]": {"assay": "ArunA_CellTiter_hNC: Viability Assessment in the ArunA Biomedical's Oris Neural Crest (hNC) Cell Migration Assay (AID 2283752)", "method_in_brief": "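Cell titer was measured with the CellTiter Aqueous One reagent after 72 h of chemical dosing. Cells were H9-derived embryonic neural crest stem cells seeded on Matrigel, 60,000 per well, and given 16 h at 37C beforehand.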"}, "[13]": {"assay": "ArunA_CellTiter_hNP: Viability Assessment in the ArunA Biomedical's Oris Neural Crest (hNC) Cell Migration Assay (AID 2283753)", "method_in_brief": "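H9-derived hNP1 neuroprogenitors, 60,000/well on Matrigel, cultured 16 h, then 72 h chemical exposure in test medium. Cell titer via CellTiter Aqueous One; positive-direction fit vs DMSO.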"}, "[14]": {"assay": "ArunA_Migration_hNP: ArunA Biomedical's Oris Neuroprogenitor (hNP) Cell Migration Assay (AID 2283754)", "method_in_brief": "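Human H9-derived hNP1 neuroprogenitors on Matrigel with LIF/bFGF, plated around seeding stoppers for 16 h at 37C; stoppers removed at start of 72 h chemical exposure. Calcein-AM staining, fluorescence 494/517 nm in detection zone; loss-of-signal vs DMSO; cytochalasin D control.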"}, "[15]": {"assay": "ArunA_Migration_hNC: ArunA Biomedical's Oris Neural Crest (hNC) Cell Migration Assay (AID 2283755)", "method_in_brief": "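Human H9-derived neural crest stem cells, 60,000/well on Matrigel, 16 h at 37C, then 72 h chemical exposure after seeding-stopper removal. Migration into detection zone read as calcein-AM fluorescence (ex494/em517), relative to DMSO.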"}, "[16]": {"assay": "ArunA_NOG_NucleusCount: ArunA Biomedical's Neurite Outgrowth (NOG) Assay for Nucleus Count (AID 2283756)", "method_in_brief": "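Human H9-derived differentiated neurons were exposed for 48 h right after seeding. Hoechst-stained nuclei gated by size and intensity were counted by automated high-content imaging as viable neurons. Loss of signal vs DMSO.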"}, "[17]": {"assay": "ArunA_NOG_NeuritesPerNeuron: ArunA Biomedical's Neurite Outgrowth (NOG) Assay for Neurites Per Neuron (AID 2283758)", "method_in_brief": "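Differentiated human H9-derived neurons exposed to chemicals for 48 h from seeding, then stained with Hoechst and βIII-tubulin/DyLight 488. Automated imaging counted neurites (processes >10 um) per valid neuron; loss of signal versus DMSO scored.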"}}, "note": "Records with an inconclusive call do not appear. Active and inactive are the calls of the source. The calls were made as follows: active = hit-call score of the fitted dose curve at least 0.9, where 1 is the maximum; inconclusive = response in the unintended direction; inactive = score below 0.9."}
{"compound": "Cc1c(COC(=O)[C@@H]2[C@H](/C=C(\\Cl)C(F)(F)F)C2(C)C)cccc1-c1ccccc1", "values": [{"measurement": "outcome", "setting": "[1]", "result": "inactive"}, {"measurement": "outcome", "setting": "[2]", "result": "inactive"}, {"measurement": "outcome", "setting": "[3]", "result": "inactive"}, {"measurement": "AC50", "setting": "[4]", "result": "69.1 µM (active)"}, {"measurement": "AC50", "setting": "[5]", "result": "100 µM (active)"}, {"measurement": "AC50", "setting": "[6]", "result": "31.4 µM (active)"}, {"measurement": "AC50", "setting": "[7]", "result": "36.3 µM (active)"}, {"measurement": "outcome", "setting": "[8]", "result": "inactive"}, {"measurement": "outcome", "setting": "[9]", "result": "inactive"}]}
{"compound": "COc1cc(OC)nc(NC(=O)NS(=O)(=O)c2ncccc2OCC(F)(F)F)n1", "values": [{"measurement": "outcome", "setting": "[1]", "result": "inactive"}]}
{"compound": "COC(=O)NC(=S)Nc1ccccc1NC(=S)NC(=O)OC", "values": [{"measurement": "outcome", "setting": "[1]", "result": "inactive"}, {"measurement": "AC50", "setting": "[10]", "result": "49.6 µM (active)"}, {"measurement": "outcome", "setting": "[11]", "result": "inactive"}, {"measurement": "AC50", "setting": "[6]", "result": "21.6 µM (active)"}]}
{"compound": "CC(C)C1(C)N=C(c2ncccc2C(=O)O)NC1=O", "note": "(stereo not drawn)", "values": [{"measurement": "outcome", "setting": "[1]", "result": "inactive"}, {"measurement": "outcome", "setting": "[12]", "result": "inactive"}, {"measurement": "outcome", "setting": "[13]", "result": "inactive"}, {"measurement": "outcome", "setting": "[14]", "result": "inactive"}, {"measurement": "outcome", "setting": "[15]", "result": "inactive"}, {"measurement": "outcome", "setting": "[16]", "result": "inactive"}, {"measurement": "outcome", "setting": "[17]", "result": "inactive"}, {"measurement": "outcome", "setting": "[6]", "result": "inactive"}]}
{"compound": "COCC(=O)N(c1c(C)cccc1C)C(C)C(=O)OC", "note": "(stereo not drawn)", "values": [{"measurement": "outcome", "setting": "[1]", "result": "inactive"}]}
